PubChem BioAssay (Tox21)
Inconclusive results are not listed. The source made the active and inactive calls. Unless noted, calls follow the shape of the dose curve; as a rule, active = well fitted curve in the direction sought with a large enough effect in the repeat runs; inconclusive = weak or mixed curves; inactive = no such curve, though single readings can be large; an effect the other way counts as inactive or inconclusive.

Experiments:
[1] = qHTS assay for small molecules that induce genotoxicity in human embryonic kidney cells expressing luciferase-tagged ATAD5 (AID 651632); also: nearly all actives have a fitted effect of over 15% in size
How it was run: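 HEK293T cells carrying luciferase-tagged ATAD5 were given compound or DMSO vehicle and incubated 16 hr at 37C, 5% CO2. Luciferase activity was read after 30 min at room temperature with Amplite; a rise signals genotoxic stress.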

[2] = qHTS assay for small molecule agonists of the p53 signaling pathway - cell viability (AID 651633; calls by dose curve;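 also: p53RE-bla HCT reporter cells with a stable beta-lactamase p53 reporter; series mostly up to about 83 µM; nearly all actives have a fitted effect of over 30% in size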)
How it was run: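 Viability counter-read: CellTiter-Glo luminescence (30 min, room temperature) in the same p53RE-bla plates. These plates had been exposed to compounds for 16 h at 37 C.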

[3] = qHTS assay for small molecules that induce genotoxicity in human embryonic kidney cells expressing luciferase-tagged ATAD5 - cell viability (AID 651634; calls by dose curve; also: nearly all actives have a fitted effect of over 25% in size)
How it was run: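 HEK293T cells carrying luciferase-tagged ATAD5, 2,000 cells/well, exposed to compound for 15.5 hr at 37C. Viability read as live-cell protease activity by CellTiter-Fluor fluorescence after 30 min at 37C.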

[4] = qHTS assay for small molecule disruptors of the mitochondrial membrane potential - cell viability (AID 720634; calls by dose curve;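 also: human HepG2 liver cancer cells; series mostly up to about 83 µM; nearly all actives have a fitted effect of over 20% in size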)
How it was run: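 HepG2 cells, 2,000 per well, attached overnight, then treated 1 hr at 37 C, 5% CO2. Viability read as ATP by CellTiter-Glo luminescence after 30 min at room temperature. Read in the same wells as the m-MPI membrane-potential dye assay.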

[5] = qHTS assay for small molecule disruptors of the mitochondrial membrane potential (AID 720635)
How it was run: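 Mitochondrial membrane potential tracked with Mito-MPS dye, red aggregates (ex 540/em 590 nm) against green monomers (ex 490/em 535 nm). Compound treatment 1 hr at 37C, dye 30 min in HepG2.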

[6] = qHTS assay to test for compound auto fluorescence at 590 nm (red) in HepG2 cells (AID 720674)
How it was run: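 We screened compounds on adherent HepG2 cells, incubating them for an hour at 37 C in 5% CO2 before reading emission at 590 nm under 540 nm excitation; values reflect equivalence to Rose Bengal sodium fluorescence.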

[7] = qHTS assay to test for compound auto fluorescence at 535 nm (green) in HepG2 cells (AID 720675)
[8] = qHTS assay to test for compound auto fluorescence at 460 nm (blue) in HEK293 cells (AID 720678)
How it was run: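 HEK293, 2,000 cells/well, 10% dialyzed FBS; attach 4-5 hr 37C; pin compound or DMSO; o/n 37C/5% CO2; fluorescence 405/460 nm; triamterene-equivalent units.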

[9] = qHTS assay to test for compound auto fluorescence at 590 nm (red) in HEK293 cells (AID 720679)
How it was run: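 Intensity at 540nm excitation and 590nm emission is reported as Rose Bengal sodium-equivalent autofluorescence. Measurements followed overnight exposure (37C, 5% CO2) of HEK293 cells, 2,000 per well, to 23 nL compound.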

[10] = qHTS assay to test for compound auto fluorescence at 535 nm (green) in HEK293 cells (AID 720680)
[11] = qHTS assay to test for compound auto fluorescence at 460 nm (blue) in HEK293 cell free culture (AID 720681)
How it was run: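 Blue fluorescence (Ex 405/Em 460 nm, triamterene-equivalent) was read immediately after pin transfer of compound or DMSO into medium (DMEM, 10% FBS) without cells.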

[12] = qHTS assay to test for compound auto fluorescence at 535 nm (green) in HEK293 cell free culture (AID 720682)
How it was run: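 Green-channel intensity (Ex/Em 485/535 nm) was recorded from compound-treated wells containing only DMEM with 10% FBS. Fluorescein provided the equivalency standard.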

[13] = qHTS assay to test for compound auto fluorescence at 590 nm (red) in HEK293 cell free culture (AID 720683)
How it was run: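 Red-channel autofluorescence of compounds in culture medium (DMEM, 10% FBS), no cells, measured at 540/590 nm. Rose Bengal sodium is the reference fluorophore for equivalence.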

[14] = qHTS assay to test for compound auto fluorescence at 590 nm (red) in HepG2 cell free culture (AID 720684)
How it was run: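 Steps: dispense MEM/10% FBS medium, no cells; pin compound or DMSO vehicle; read red channel, Ex/Em 540/590 nm. Output given as Rose Bengal sodium equivalents.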

[15] = qHTS assay to test for compound auto fluorescence at 460 nm (blue) in HepG2 cell free culture (AID 720685)
How it was run: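 Compound (23 nL) or DMSO pinned into cell-free MEM with 10% FBS; blue fluorescence read at 405/460 nm excitation/emission, expressed as auto-fluorescence equivalency to triamterene.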

[16] = qHTS assay to test for compound auto fluorescence at 535 nm (green) in HepG2 cell free culture (AID 720686)
[17] = qHTS assay to test for compound auto fluorescence at 460 nm (blue) in HepG2 cells (AID 720687)
How it was run: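 Blue-channel autofluorescence (Ex/Em 405/460 nm, triamterene-equivalent) was measured after 1 hr compound exposure at 37 C, 5% CO2. Cells were HepG2, plated overnight at 37 C in MEM plus 10% FBS.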

[18] = biological target: Glucocorticoid receptor (Homo sapiens) (UniProt P04150); experiment: qHTS assay to identify small molecule agonists of the glucocorticoid receptor (GR) signaling pathway (AID 720691; active = well fitted activation curve with a large enough effect in the signal ratio in the repeat runs, not every such curve was filed as active; the % refers to the signal ratio)
Chain of Glucocorticoid receptor (Homo sapiens) (P04150 whole entry, looked up): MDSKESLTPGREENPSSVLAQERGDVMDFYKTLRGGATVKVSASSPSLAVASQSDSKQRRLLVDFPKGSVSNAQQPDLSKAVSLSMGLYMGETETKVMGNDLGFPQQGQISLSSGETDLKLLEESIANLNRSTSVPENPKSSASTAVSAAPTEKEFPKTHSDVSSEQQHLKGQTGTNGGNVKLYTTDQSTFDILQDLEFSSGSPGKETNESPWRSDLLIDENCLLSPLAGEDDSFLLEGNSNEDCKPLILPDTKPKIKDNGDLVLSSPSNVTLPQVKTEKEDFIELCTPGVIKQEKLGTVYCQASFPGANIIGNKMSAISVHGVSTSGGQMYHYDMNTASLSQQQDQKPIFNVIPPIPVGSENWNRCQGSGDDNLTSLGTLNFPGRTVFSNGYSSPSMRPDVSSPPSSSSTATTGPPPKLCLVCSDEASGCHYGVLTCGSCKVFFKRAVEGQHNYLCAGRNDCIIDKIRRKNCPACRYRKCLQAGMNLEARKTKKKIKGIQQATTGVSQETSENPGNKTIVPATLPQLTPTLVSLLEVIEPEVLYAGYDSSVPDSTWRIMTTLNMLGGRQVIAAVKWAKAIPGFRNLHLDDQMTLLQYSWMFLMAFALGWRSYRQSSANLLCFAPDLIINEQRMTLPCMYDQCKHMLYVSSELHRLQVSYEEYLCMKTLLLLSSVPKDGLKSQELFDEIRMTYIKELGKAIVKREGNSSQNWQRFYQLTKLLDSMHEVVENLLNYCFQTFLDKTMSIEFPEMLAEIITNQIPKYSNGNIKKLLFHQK
How it was run: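 GR-bla HeLa cells carrying a GRE-driven beta-lactamase reporter, exposed to compounds for 18 h at 37 C. Reporter activation read as fluorescence after 2 h with LiveBLAzer B/G FRET substrate at room temperature.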

[19] = biological target: Glucocorticoid receptor (Homo sapiens) (UniProt P04150); experiment: qHTS assay to identify small molecule antagonists of the glucocorticoid receptor (GR) signaling pathway (AID 720692; active = well fitted inhibition curve with a large enough effect in the signal ratio in the repeat runs, not every such curve was filed as active; the % refers to the signal ratio)
How it was run: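 GR-bla HeLa cells carrying a GRE-driven beta-lactamase reporter received compound after 4 h plating, then dexamethasone (5 nM final). After 18 h at 37C, the FRET substrate was loaded for 2 h at room temperature and fluorescence read.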

[20] = qHTS assay for identifying genotoxic compounds that show differential cytotoxicity against isogenic chicken DT40 cell lines with known DNA damage response pathways - Rev3 mutant cell line (AID 743014); also: potency is read from the fitted curve at half-maximal effect; nearly all actives have a fitted effect of over 55% in size
[21] = qHTS assay to identify small molecule antagonists of the androgen receptor (AR) signaling pathway using the MDA cell line - cell viability counter screen (AID 743041; also: nearly all actives have a fitted effect of over 45% in size)
How it was run: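 Cells were plated at 3,000 per well and left 5 h. Compounds in DMSO were then pinned in, followed by R1881. After 16 h at 37C, CellTiter-Fluor fluorescence gave viability.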

[22] = qHTS assay to identify small molecule antagonists of the thyroid receptor (TR) signaling pathway - cell viability counter screen (AID 743064); also: nearly all actives have a fitted effect of over 50% in size
How it was run: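 In rat pituitary GH3.TRE-Luc reporter cells co-exposed to compound and 1 nM T3 for 23.5 h, cytotoxicity was assessed with CellTiter-Fluor in the same wells, read by fluorescence.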

[23] = qHTS assay to identify small molecule antagonists of the thyroid receptor (TR) signaling pathway (AID 743065); also: series mostly up to about 70 µM; nearly all actives have a fitted effect of over 55% in size
How it was run: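 Antagonism measured as loss of luciferase signal in GH3 cells stably carrying a TRE-luciferase reporter, co-treated with compound and T3 (1 nM final) for 23.5 h at 37 C. Viability was read in the same well by CellTiter-Fluor.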

[24] = tested on: thyroid hormone receptor (rat, GH3 cells); experiment: qHTS assay to identify small molecule agonists of the thyroid receptor (TR) signaling pathway (AID 743066; calls by dose curve)
[25] = biological target: Estrogen receptor (Homo sapiens) (UniProt P03372); experiment: qHTS assay to identify small molecule antagonists of the estrogen receptor alpha (ER-alpha) signaling pathway (AID 743069; active = well fitted curve in the direction sought with a large enough effect in the signal ratio in the repeat runs, not every such curve was filed as active; the % refers to the signal ratio)
Chain of Estrogen receptor (Homo sapiens) (P03372 whole entry, looked up): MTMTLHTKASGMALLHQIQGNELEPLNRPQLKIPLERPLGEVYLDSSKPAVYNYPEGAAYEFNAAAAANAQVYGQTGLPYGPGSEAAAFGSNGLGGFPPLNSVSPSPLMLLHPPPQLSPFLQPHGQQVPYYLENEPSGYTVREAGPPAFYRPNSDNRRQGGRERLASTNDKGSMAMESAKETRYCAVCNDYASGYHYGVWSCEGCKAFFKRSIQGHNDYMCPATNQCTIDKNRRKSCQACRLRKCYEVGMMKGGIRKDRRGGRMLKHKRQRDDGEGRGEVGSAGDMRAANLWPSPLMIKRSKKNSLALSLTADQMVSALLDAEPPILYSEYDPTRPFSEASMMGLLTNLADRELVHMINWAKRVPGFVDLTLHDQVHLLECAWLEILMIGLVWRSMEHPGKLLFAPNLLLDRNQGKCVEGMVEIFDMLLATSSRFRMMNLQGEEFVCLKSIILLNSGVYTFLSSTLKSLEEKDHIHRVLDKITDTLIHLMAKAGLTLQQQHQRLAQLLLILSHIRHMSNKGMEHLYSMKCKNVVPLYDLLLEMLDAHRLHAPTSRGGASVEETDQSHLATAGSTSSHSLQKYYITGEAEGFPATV
How it was run: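 ER-alpha-UAS-bla GripTite HEK293 line; 2% charcoal-stripped FBS overnight; plated, 4 hr 37C/5% CO2; cpd in DMSO + 17beta-estradiol, 18 hr 37C; LiveBLAzer B/G FRET substrate 2 hr RT; fluorescence intensity.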

[26] = qHTS assay to identify small molecule antagonists of the estrogen receptor alpha (ER-alpha) signaling pathway - cell viability counter screen (AID 743074; calls by dose curve;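 also: HEK293 cells carrying ER-alpha-UAS-bla reporter stimulated with 17beta-estradiol; nearly all actives have a fitted effect of over 45% in size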)
[27] = biological target: Estrogen receptor (Homo sapiens) (UniProt P03372); experiment: qHTS assay to identify small molecule agonists of the estrogen receptor alpha (ER-alpha) signaling pathway (AID 743075; calls by dose curve;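 also: HEK293 GripTite cells with ER-alpha and UAS-driven beta-lactamase reporter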)
[28] = biological target: Estrogen receptor (Homo sapiens) (UniProt P03372); experiment: qHTS assay to identify small molecule agonists of the estrogen receptor alpha (ER-alpha) signaling pathway using the BG1 cell line (AID 743079); also: nearly all actives have a fitted effect of over 20% in size
[29] = qHTS assay to identify small molecule antagonists of the estrogen receptor alpha (ER-alpha) signaling pathway using the BG1 cell line (AID 743080; calls by dose curve;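 also: BG1 cells stimulated with 17beta-estradiol alongside compound; series mostly up to about 70 µM; nearly all actives have a fitted effect of over 25% in size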)
How it was run: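 BG1Luc4E2, endogenous ER-alpha, 4xERE-luc; 5 d charcoal-stripped FBS, phenol red free; 24 h plating; cpd + 17beta-estradiol 21.5 h, 37 C/5% CO2; CellTiter-Fluor viability 30 min, then ONE-Glo luciferase 30 min RT.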

[30] = qHTS assay to identify small molecule antagonists of the estrogen receptor alpha (ER-alpha) signaling pathway using the BG1 cell line - cell viability counter screen (AID 743081);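 also: compound given together with 17beta-estradiol as the ER stimulus; series mostly up to about 70 µM; nearly all actives have a fitted effect of over 45% in size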
Aromatase (Homo sapiens) = Aromatase (Homo sapiens) (UniProt P11511); experiment: qHTS assay to identify aromatase inhibitors (AID 743083); also: series mostly up to about 70 µM; nearly all actives have a fitted effect of over 55% in size
Chain of Aromatase (Homo sapiens) (P11511 whole entry, looked up): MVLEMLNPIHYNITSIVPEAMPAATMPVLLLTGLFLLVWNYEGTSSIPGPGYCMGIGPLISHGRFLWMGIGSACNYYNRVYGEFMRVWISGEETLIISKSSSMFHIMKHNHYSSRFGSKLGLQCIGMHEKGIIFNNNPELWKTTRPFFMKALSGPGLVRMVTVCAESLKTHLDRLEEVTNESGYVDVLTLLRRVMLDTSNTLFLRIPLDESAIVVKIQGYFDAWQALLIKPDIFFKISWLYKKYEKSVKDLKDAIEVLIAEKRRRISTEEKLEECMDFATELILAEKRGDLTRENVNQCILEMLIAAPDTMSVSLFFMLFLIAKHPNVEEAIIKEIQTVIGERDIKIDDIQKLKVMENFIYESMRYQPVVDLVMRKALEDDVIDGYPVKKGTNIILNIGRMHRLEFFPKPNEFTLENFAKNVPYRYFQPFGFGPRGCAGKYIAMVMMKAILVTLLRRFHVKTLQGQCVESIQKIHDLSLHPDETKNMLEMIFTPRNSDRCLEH

[31] = qHTS assay to identify aromatase inhibitors - cell viability counter screen (AID 743084);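 also: cells stimulated with testosterone during compound exposure; nearly all actives have a fitted effect of over 55% in size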
[32] = biological target: Aryl hydrocarbon receptor (Homo sapiens) (UniProt P35869); experiment: qHTS assay to identify small molecule that activate the aryl hydrocarbon receptor (AhR) signaling pathway (AID 743085);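 also: HG2L7.5c1 human HepG2 liver cells with stably integrated DRE-driven firefly reporter; series mostly up to about 70 µM; nearly all actives have a fitted effect of over 15% in size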
Chain of Aryl hydrocarbon receptor (Homo sapiens) (P35869 whole entry, looked up): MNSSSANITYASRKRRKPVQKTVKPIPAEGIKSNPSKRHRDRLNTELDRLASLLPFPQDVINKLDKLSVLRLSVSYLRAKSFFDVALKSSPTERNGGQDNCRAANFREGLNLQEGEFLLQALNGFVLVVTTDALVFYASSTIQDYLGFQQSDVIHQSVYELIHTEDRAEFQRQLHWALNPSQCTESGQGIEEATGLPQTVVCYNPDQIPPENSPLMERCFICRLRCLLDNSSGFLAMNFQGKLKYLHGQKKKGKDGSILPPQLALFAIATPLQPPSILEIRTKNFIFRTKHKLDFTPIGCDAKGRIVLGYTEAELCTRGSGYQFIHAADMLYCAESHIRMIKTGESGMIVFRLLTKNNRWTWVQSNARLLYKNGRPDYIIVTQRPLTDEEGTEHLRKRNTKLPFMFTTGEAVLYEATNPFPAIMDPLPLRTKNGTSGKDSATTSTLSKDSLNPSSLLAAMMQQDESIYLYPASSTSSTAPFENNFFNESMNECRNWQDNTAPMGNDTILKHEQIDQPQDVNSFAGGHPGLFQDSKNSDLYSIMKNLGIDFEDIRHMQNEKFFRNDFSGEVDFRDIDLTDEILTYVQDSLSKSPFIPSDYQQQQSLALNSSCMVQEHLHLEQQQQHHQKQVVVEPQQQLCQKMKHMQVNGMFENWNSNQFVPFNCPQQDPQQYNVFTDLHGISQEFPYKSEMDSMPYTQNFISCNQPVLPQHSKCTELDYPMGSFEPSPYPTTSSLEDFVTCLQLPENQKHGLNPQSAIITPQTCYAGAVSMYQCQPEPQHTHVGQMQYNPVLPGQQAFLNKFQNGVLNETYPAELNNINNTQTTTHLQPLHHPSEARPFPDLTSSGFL
How it was run: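 AhR agonist activity is inferred from enhanced light output of a DRE-controlled firefly luciferase reporter in HepG2 cells, measured with ONE-Glo following 24 h treatment at 37C.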

[33] = biological target: Peroxisome proliferator-activated receptor gamma (Homo sapiens) (UniProt P37231); experiment: qHTS assay to identify small molecule agonists of the peroxisome proliferator-activated receptor gamma (PPARg) signaling pathway (AID 743094; active = well fitted activation curve with a large enough effect in the signal ratio in the repeat runs, not every such curve was filed as active; the % refers to the signal ratio)
Chain of Peroxisome proliferator-activated receptor gamma (Homo sapiens) (P37231 whole entry, looked up): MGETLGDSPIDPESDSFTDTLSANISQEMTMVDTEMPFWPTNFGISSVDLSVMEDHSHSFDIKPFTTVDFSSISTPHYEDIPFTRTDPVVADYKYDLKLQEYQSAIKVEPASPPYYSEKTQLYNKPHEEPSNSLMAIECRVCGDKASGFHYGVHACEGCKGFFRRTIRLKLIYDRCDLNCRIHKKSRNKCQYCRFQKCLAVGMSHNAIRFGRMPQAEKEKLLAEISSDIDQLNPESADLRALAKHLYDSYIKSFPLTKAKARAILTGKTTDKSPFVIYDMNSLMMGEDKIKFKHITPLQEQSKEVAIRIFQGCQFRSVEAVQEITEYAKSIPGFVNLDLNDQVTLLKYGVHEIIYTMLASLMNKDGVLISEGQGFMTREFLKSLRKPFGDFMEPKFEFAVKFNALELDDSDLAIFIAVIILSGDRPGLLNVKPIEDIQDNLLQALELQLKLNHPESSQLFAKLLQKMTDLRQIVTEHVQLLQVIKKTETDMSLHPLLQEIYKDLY
How it was run: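 GeneBLAzer PPARg UAS-bla HEK293H cells were plated, rested 5 h, then exposed to compounds for 17 h at 37C. Beta-lactamase activity was read by LiveBLAzer B/G FRET substrate fluorescence after 1 h at room temperature.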

Measured: Potency

O=P1(N(CCCl)CCCl)NC(OO)CCO1 (centres undefined)
active: [20] 13.3 µM
inactive: all other assays above
